Test systems include HCT-15 colon; HT29 colon; SNB-75 CNS; SNB-19 CNS; U251 CNS; PC-3 prostate; SK-MEL-5 melanoma; UACC-62 melanoma; LOX IMVI melanoma; SK-MEL-28 melanoma; SK-MEL-2 melanoma; EKVX NSCLC; SN12C renal; TK-10 renal; A498 renal; MOLT-4 leukemia.
Assay in all cases: NCI-60 one-dose screen, 48 h (100 = growth as untreated, 0 = no growth, -100 = all killed)
Another assay relates to UO-31 renal. As to conditions: 10 µM unless noted.
In another assay the test system is ACHN renal. As to conditions: 10 µM unless noted.
In the next assay the test system is CAKI-1 renal. As to conditions: 10 µM unless noted.
The next assay has as its system CCRF-CEM leukemia. As to conditions: 10 µM unless noted.

Compounds without any hit were thinned out: in the full panel of roughly 83,000, 20% have a hit.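 48-hour exposure, single concentration, 96-well plates; percent growth endpoint where 0 means no net growth. Active: below 10.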 Values without a mark were called inactive. The source made the active and inactive calls.

Turning to `COc1ccc2c(O)c(/C=C3\N=Nc4nc(C)ccc43)oc2c1CC1CCNCC1`, the growth in the assay on HCT-15 colon (10 µM unless noted) was 93.3%; in the assay with HT29 colon (10 µM unless noted) it was 31.6%; with SNB-75 CNS (10 µM unless noted), 25.2%; in the assay with SNB-19 CNS (10 µM unless noted), 57.5%; with U251 CNS (10 µM unless noted), 21.4%; with PC-3 prostate (10 µM unless noted), 69.2%. The growth in the assay on SK-MEL-5 melanoma (10 µM unless noted) is 81.1%; in the assay on UACC-62 melanoma (10 µM unless noted), -26.3% (active); in the assay on LOX IMVI melanoma (10 µM unless noted) it was 5.08% (active); with SK-MEL-28 melanoma (10 µM unless noted), -68.4% (active); in the assay on SK-MEL-2 melanoma (10 µM unless noted), 95.5%; in the assay on EKVX NSCLC (10 µM unless noted), 63.4%. Also, the growth in the assay with SN12C renal (10 µM unless noted) was 60.3%; with UO-31 renal, 70.6%; in the assay on TK-10 renal (10 µM unless noted), 79.1%; in the assay with ACHN renal, 69.2%; with CAKI-1 renal it was 83.1%; with A498 renal (10 µM unless noted) it was 44.7%. Further, the growth in the assay on CCRF-CEM leukemia is 63.3%; in the assay with MOLT-4 leukemia (10 µM unless noted), 48.1%.

Take `O=C(CCN1CCOCC1)Nc1cccc(-n2cc(-c3ccncc3)c(-c3ccc(Cl)c(O)c3)n2)c1`: the growth in the assay with HCT-15 colon (10 µM unless noted) is 28.5%; in the assay on HT29 colon (10 µM unless noted), -7.51% (active); with SNB-75 CNS (10 µM unless noted) it was -1.7% (active); in the assay on SNB-19 CNS (10 µM unless noted), 48.8%; with U251 CNS (10 µM unless noted) it was 27.7%; in the assay on PC-3 prostate (10 µM unless noted), 11.4%. For the same molecule, the growth with SK-MEL-5 melanoma (10 µM unless noted) is 20.3%; in the assay on UACC-62 melanoma (10 µM unless noted), 43.1%; in the assay on LOX IMVI melanoma (10 µM unless noted), 23.1%; with SK-MEL-28 melanoma (10 µM unless noted), 49.6%; in the assay on SK-MEL-2 melanoma (10 µM unless noted) it was 14.8%; in the assay with EKVX NSCLC (10 µM unless noted), 55.7%. Further, the growth in the assay with SN12C renal (10 µM unless noted) is 42.8%; in the assay on UO-31 renal, 41.9%; in the assay with TK-10 renal (10 µM unless noted), 54.5%; in the assay on ACHN renal, 34.2%; in the assay with CAKI-1 renal it was 38.6%; in the assay with A498 renal (10 µM unless noted) it was 10.9%. The growth is 17.7% in the assay on CCRF-CEM leukemia and 28.6% with MOLT-4 leukemia (10 µM unless noted).

With `CCCCCCCC/C=C\CCCCCCCCOc1ccccc1CC(=O)NCC[N+]1(C)CCOCC1`, the growth in the assay with HCT-15 colon (10 µM unless noted) was 92.5%; with HT29 colon (10 µM unless noted), 44.9%; in the assay with SNB-75 CNS (10 µM unless noted) it was 47.7%; in the assay with SNB-19 CNS (10 µM unless noted), 32.8%; with U251 CNS (10 µM unless noted) it was 12.3%; with PC-3 prostate (10 µM unless noted) it was 21.7%. Besides, the growth with SK-MEL-5 melanoma (10 µM unless noted) is 89.3%; in the assay on UACC-62 melanoma (10 µM unless noted) it was 68%; in the assay with LOX IMVI melanoma (10 µM unless noted) it was 71.8%; in the assay on SK-MEL-28 melanoma (10 µM unless noted), 93.8%; in the assay on SK-MEL-2 melanoma (10 µM unless noted), 90.3%; in the assay with EKVX NSCLC (10 µM unless noted), 92.1%. For the same molecule, the growth with SN12C renal (10 µM unless noted) was 60.5%; in the assay with UO-31 renal, 96.2%; in the assay on TK-10 renal (10 µM unless noted) it was 8.83% (active); in the assay on ACHN renal, 85.5%; in the assay on CAKI-1 renal, 71.6%; in the assay with A498 renal (10 µM unless noted), 95.2%. Besides, the growth is 67.5% in the assay on CCRF-CEM leukemia and 83.7% with MOLT-4 leukemia (10 µM unless noted).

Turning to `COc1cc(Cl)cc(-c2nn(C(=O)NS(=O)(=O)c3ccc(Cl)cc3)cc2-c2ccncc2)c1`, the growth in the assay on HCT-15 colon (10 µM unless noted) was 98.4%; with HT29 colon (10 µM unless noted), 30.8%; in the assay on SNB-75 CNS (10 µM unless noted), -8.56% (active); with SNB-19 CNS (10 µM unless noted), 97.2%; in the assay with U251 CNS (10 µM unless noted), 70.6%; in the assay with PC-3 prostate (10 µM unless noted), 88.9%. Besides, the growth with SK-MEL-5 melanoma (10 µM unless noted) was 95.2%; with UACC-62 melanoma (10 µM unless noted), 73.3%; in the assay on LOX IMVI melanoma (10 µM unless noted), 45.5%; in the assay with SK-MEL-28 melanoma (10 µM unless noted), 95.8%; with SK-MEL-2 melanoma (10 µM unless noted), 95%; with EKVX NSCLC (10 µM unless noted) it was 59.5%. Besides, the growth with SN12C renal (10 µM unless noted) was 92.5%; with UO-31 renal, 63%; in the assay on TK-10 renal (10 µM unless noted), 85.8%; with ACHN renal, 80.6%; in the assay on CAKI-1 renal it was 91%; in the assay with A498 renal (10 µM unless noted) it was 70.2%. Also, the growth in the assay with CCRF-CEM leukemia was 88%; in the assay on MOLT-4 leukemia (10 µM unless noted), 76.2%.

Regarding `O=C(CN1C(=O)S/C(=C\C(Cl)=C\c2ccccc2)C1=O)NC1C=CS(=O)(=O)C1` (centres undefined), the growth was -18.1% (active) with HCT-15 colon (10 µM unless noted); -6.75% (active) in the assay on HT29 colon (10 µM unless noted); 19% with SNB-75 CNS (10 µM unless noted); 40.4% in the assay on SNB-19 CNS (10 µM unless noted); 16.9% with U251 CNS (10 µM unless noted); 19.7% with PC-3 prostate (10 µM unless noted). Moreover, the growth was 17.1% with SK-MEL-5 melanoma (10 µM unless noted); -19.2% (active) in the assay on UACC-62 melanoma (10 µM unless noted); -73.5% (active) in the assay on LOX IMVI melanoma (10 µM unless noted); -9.63% (active) with SK-MEL-28 melanoma (10 µM unless noted); 9.43% (active) in the assay with SK-MEL-2 melanoma (10 µM unless noted); 17.7% in the assay with EKVX NSCLC (10 µM unless noted). Also, the growth is -13.2% (active) in the assay on SN12C renal (10 µM unless noted); -78% (active) with UO-31 renal; -14.7% (active) in the assay with TK-10 renal (10 µM unless noted); -57.5% (active) in the assay with ACHN renal; 16.9% in the assay on CAKI-1 renal; 97.2% in the assay with A498 renal (10 µM unless noted). Besides, the growth in the assay on CCRF-CEM leukemia was 7.5% (active); in the assay with MOLT-4 leukemia (10 µM unless noted), 4.12% (active).

As to `CC(=O)/C=C/c1ccc(OCc2ccc(C(C)(C)C)cc2)cc1`, the growth with HCT-15 colon (10 µM) was 64.7%; in the assay on HCT-15 colon (100 µM), 22.2%; in the assay on HT29 colon (10 µM), 42.4%; in the assay with HT29 colon (100 µM), 8.01% (active); with SNB-75 CNS (10 µM) it was 94.7%; in the assay with SNB-75 CNS (100 µM), -11.6% (active). In addition, the growth in the assay with SNB-19 CNS (10 µM) is 98.5%; in the assay on SNB-19 CNS (100 µM), 28.5%; with U251 CNS (10 µM), 88.9%; in the assay on U251 CNS (100 µM), 37.7%; in the assay on PC-3 prostate (10 µM), 79.1%; in the assay on PC-3 prostate (100 µM), 14%. The growth in the assay with SK-MEL-5 melanoma (10 µM) is 50.3%; with SK-MEL-5 melanoma (100 µM), -6.85% (active); with UACC-62 melanoma (10 µM), 74.2%; in the assay with UACC-62 melanoma (100 µM), -3.4% (active); in the assay with LOX IMVI melanoma (10 µM) it was 62.3%; with LOX IMVI melanoma (100 µM), 32%. In addition, the growth in the assay with SK-MEL-28 melanoma (10 µM) was 85.5%; in the assay with SK-MEL-28 melanoma (100 µM) it was -1.32% (active); in the assay with SK-MEL-2 melanoma (10 µM) it was 91.5%; with SK-MEL-2 melanoma (100 µM) it was -21.6% (active); in the assay on EKVX NSCLC (10 µM), 95.1%; in the assay on EKVX NSCLC (100 µM), 24.8%. Further, the growth is 80% in the assay with SN12C renal (10 µM); 28.1% with SN12C renal (100 µM); 111% in the assay on TK-10 renal (10 µM); 55.1% in the assay with TK-10 renal (100 µM); 82.6% with ACHN renal; 80.4% in the assay on A498 renal (10 µM). Moreover, the growth is -94.2% (active) in the assay on A498 renal (100 µM), 28% [100 µM] in the assay on CCRF-CEM leukemia, 68.3% with MOLT-4 leukemia (10 µM) and 13.1% with MOLT-4 leukemia (100 µM).

On to `Cc1nc2sc(C(=O)Nc3cccc(Cl)c3C)c(N)c2cc1C(O)c1ccccc1` (centres undefined), for which the growth in the assay with HCT-15 colon (10 µM unless noted) is 12.3%; in the assay on HT29 colon (10 µM unless noted), 11.8%; in the assay with SNB-75 CNS (10 µM unless noted) it was 59.3%; in the assay with SNB-19 CNS (10 µM unless noted), 34.7%; in the assay on U251 CNS (10 µM unless noted) it was 9.59% (active); in the assay on PC-3 prostate (10 µM unless noted), 19.6%. For the same molecule, the growth in the assay with SK-MEL-5 melanoma (10 µM unless noted) was -37.5% (active); in the assay on UACC-62 melanoma (10 µM unless noted), 21.4%; in the assay with LOX IMVI melanoma (10 µM unless noted) it was 20.5%; with SK-MEL-28 melanoma (10 µM unless noted), 53.9%; in the assay on SK-MEL-2 melanoma (10 µM unless noted), 38.9%; with EKVX NSCLC (10 µM unless noted) it was 41.6%. The growth in the assay with SN12C renal (10 µM unless noted) is 9.22% (active); with UO-31 renal, 40.6%; in the assay with TK-10 renal (10 µM unless noted), 49.7%; in the assay on ACHN renal it was 22.5%; in the assay on CAKI-1 renal it was 30.9%; in the assay with A498 renal (10 µM unless noted), -11.6% (active). Besides, the growth in the assay with CCRF-CEM leukemia is 20.4%; in the assay with MOLT-4 leukemia (10 µM unless noted), 13%.
